Reference: PubChem BioAssay
Active and inactive are the calls of the source.

Experiments:
[1] = system: Plasmodium falciparum Sir2 (PF13_0152, Sir2A); experiment: Plasmodium falciparum Sir2A binding compounds – biochemical, small-molecule microarray, 635 nm fluorescence, primary screen (AID 1098); settings: fluorescence 635 nm, higher = more signal;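 further: score merges spot fluorescence intensity with its signal-to-noise ratio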
[2] = probe aDKK1 binding to arrayed compounds – biochemical, biotinylated probe, 635/667 nm fluorescence, primary screen (AID 1099); settings: small-molecule microarray, higher = more signal;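 further: score merges 667nm spot fluorescence with signal to noise across triplicate slides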
[3] = probe aCHRDL2 binding to arrayed compounds – biochemical, biotinylated probe, 635/667 nm fluorescence, primary screen (AID 1100); settings: small-molecule microarray, higher = more signal
[4] = change in splice reporter luminescence, either direction, cell-based, HEK293, spliceosome inhibition project, primary screen (AID 1101); settings: HEK293 splicing luciferase reporter, 24 h, higher = more signal, called active from +8 up or from −8 down;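 further: HEK293 cells carrying a splicing-competent luciferase reporter gene; test concentration not given here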
[5] = target: Fibroblast growth factor 10 (Homo sapiens) (UniProt O15520); experiment: compounds binding fibroblast growth factor 10 – biochemical, small-molecule microarray, 635 nm fluorescence, primary screen (AID 1102); settings: FGF10 binding, fluorescence 635 nm, higher = more signal
[6] = system: glycogen synthase kinase-3 (GSK3A per assay name; protocol says GSK3B); experiment: compounds binding glycogen synthase kinase-3 – biochemical, small-molecule microarray, 635 nm fluorescence, GSK3A, primary screen (AID 1103); settings: fluorescence 635 nm, higher = more signal; further: the record names both GSK3A and GSK3B
[7] = target: Epidermal growth factor receptor (Homo sapiens) (UniProt P00533); experiment: compounds binding epidermal growth factor receptor – biochemical, small-molecule microarray, 635 nm fluorescence, primary screen (AID 1104); settings: EGFR binding, higher = more signal;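 further: score merges 667 nm emission intensity with spot signal to noise over triplicate slides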
[8] = target: Follistatin-related protein 3 (Homo sapiens) (UniProt O95633); experiment: compounds binding follistatin-related protein 3 – biochemical, small-molecule microarray, 635 nm fluorescence, primary screen (AID 1105); settings: FSTL3 binding, higher = more signal;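 further: score merges emission near 667 nm and signal to noise per printed spot across three slides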
[9] = target: Dickkopf-related protein 1 (Homo sapiens) (UniProt O94907); experiment: small molecules binding DKK1 protein – biochemical, small-molecule microarray, 635 nm fluorescence scan, primary screen (AID 1106); settings: higher = more signal;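 further: score merges emission near 667 nm with signal to noise over three replicate slides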
[10] = system: Inhibin beta A chain (activin A); experiment: small molecules binding activin A – biochemical, small-molecule microarray, 635 nm fluorescence scan, primary screen (AID 1107); settings: INHBA, higher = more signal;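 further: mouse activin A protein probed at 4.33 µg/mL on printed slides; score merges bound-protein fluorescence near 667 nm with spot signal-to-noise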
[11] = system: Human papillomavirus type 1a protein E7 (residues 44-93); experiment: small molecules binding HPV E7 44-93 – biochemical, small-molecule microarray, residues 44-93, 635 nm fluorescence, primary screen (AID 1108); settings: fluorescence 635 nm, higher = more signal;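 further: E7 fragment applied at 1 µg/mL in TBST for 1 h at 4 C; score combines spot fluorescence with its signal to noise ratio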
[12] = hepatitis C replication reporter changes, two-sided – Huh7 cells, luciferase reporter, HCV replication inhibitor project, primary screen (AID 1109); settings: Huh7 HCV replicon luciferase reporter, 48 h; higher = more signal;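 further: huh7 hepatoma cells harbouring a luciferase neomycin HCV replicon reporter; luciferase luminescence as measure of HCV replicon replication; test concentration not given here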
[13] = target: Left-right determination factor 2 (Homo sapiens) (UniProt O00292); experiment: small molecules binding LEFTY2 protein – biochemical, small-molecule microarray, 635 nm fluorescence scan, primary screen (AID 1110); settings: higher = more signal
[14] = target: Calmodulin-1 (Homo sapiens) (UniProt P0DP23); experiment: small molecules binding calmodulin-1 with EGTA – biochemical, small-molecule microarray, Cy5-labelled CALM1, profiling panel (AID 1111); settings: Cy5-CALM1 binding fluorescence, higher = more signal;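 further: labelled calmodulin applied in Tris saline Tween buffer holding calcium plus EGTA and DTT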
[15] = target: Calmodulin-1 (Homo sapiens) (UniProt P0DP23); experiment: small molecules binding Ca-loaded calmodulin-1 – biochemical, small-molecule microarray, Cy5-labelled CALM1, plus calcium, artefact control for SMM control-protein annotation, profiling panel (AID 1112); settings: Cy5-CALM1 binding fluorescence, higher = more signal;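 further: score merges spot fluorescence with signal to noise from triplicate slides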
[16] = probe aWnt5a binding to arrayed compounds – biochemical, biotinylated probe, 635/667 nm fluorescence, primary screen (AID 1113); settings: small-molecule microarray, higher = more signal;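 further: score merges 667 nm fluorescence intensity with signal-to-noise per printed feature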
[17] = probe aShh binding to arrayed compounds – biochemical, biotinylated probe, 635/667 nm fluorescence, primary screen (AID 1114); settings: small-molecule microarray, higher = more signal;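 further: probe is biotin-labelled aShh protein from a stem cell growth factor screen; measures binding of labelled protein to compounds printed on the slide; score merges feature fluorescence at 667 nm with signal-to-noise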
[18] = probe aNog binding to arrayed compounds – biochemical, biotinylated probe, 635/667 nm fluorescence, primary screen (AID 1115); settings: small-molecule microarray, higher = more signal;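 further: probe is biotinylated aNog protein used at 0.15 µg/mL for 1 h at 4 C; z-score combines 667 nm fluorescence of each spot with its signal to noise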
[19] = target: Torsin-1A-interacting protein 1 (Homo sapiens) (UniProt Q5JTV8); experiment: compound microarray binding of lysate hLAP1 – cell lysate, small-molecule microarray, COS7 lysate, 635/667 nm fluorescence, primary screen (AID 1116); settings: 635 nm fluorescence, higher = more signal
[20] = target: Alpha-bungarotoxin (Bungarus multicinctus) (UniProt P60615); experiment: compounds binding labelled alpha-BTX control protein – biochemical, small-molecule microarray, Alexa647 label, 635/667 nm fluorescence, artefact control for SMM control protein annotation, profiling panel (AID 1117); settings: alpha-BTX-A647 binding fluorescence, higher = more signal
Alpha-bungarotoxin (Bungarus multicinctus), sequence (P60615 whole entry, looked up): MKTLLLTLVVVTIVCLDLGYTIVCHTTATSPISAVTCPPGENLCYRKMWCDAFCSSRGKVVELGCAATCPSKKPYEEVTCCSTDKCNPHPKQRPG

Epidermal growth factor receptor (Homo sapiens), sequence (P00533 whole entry, looked up): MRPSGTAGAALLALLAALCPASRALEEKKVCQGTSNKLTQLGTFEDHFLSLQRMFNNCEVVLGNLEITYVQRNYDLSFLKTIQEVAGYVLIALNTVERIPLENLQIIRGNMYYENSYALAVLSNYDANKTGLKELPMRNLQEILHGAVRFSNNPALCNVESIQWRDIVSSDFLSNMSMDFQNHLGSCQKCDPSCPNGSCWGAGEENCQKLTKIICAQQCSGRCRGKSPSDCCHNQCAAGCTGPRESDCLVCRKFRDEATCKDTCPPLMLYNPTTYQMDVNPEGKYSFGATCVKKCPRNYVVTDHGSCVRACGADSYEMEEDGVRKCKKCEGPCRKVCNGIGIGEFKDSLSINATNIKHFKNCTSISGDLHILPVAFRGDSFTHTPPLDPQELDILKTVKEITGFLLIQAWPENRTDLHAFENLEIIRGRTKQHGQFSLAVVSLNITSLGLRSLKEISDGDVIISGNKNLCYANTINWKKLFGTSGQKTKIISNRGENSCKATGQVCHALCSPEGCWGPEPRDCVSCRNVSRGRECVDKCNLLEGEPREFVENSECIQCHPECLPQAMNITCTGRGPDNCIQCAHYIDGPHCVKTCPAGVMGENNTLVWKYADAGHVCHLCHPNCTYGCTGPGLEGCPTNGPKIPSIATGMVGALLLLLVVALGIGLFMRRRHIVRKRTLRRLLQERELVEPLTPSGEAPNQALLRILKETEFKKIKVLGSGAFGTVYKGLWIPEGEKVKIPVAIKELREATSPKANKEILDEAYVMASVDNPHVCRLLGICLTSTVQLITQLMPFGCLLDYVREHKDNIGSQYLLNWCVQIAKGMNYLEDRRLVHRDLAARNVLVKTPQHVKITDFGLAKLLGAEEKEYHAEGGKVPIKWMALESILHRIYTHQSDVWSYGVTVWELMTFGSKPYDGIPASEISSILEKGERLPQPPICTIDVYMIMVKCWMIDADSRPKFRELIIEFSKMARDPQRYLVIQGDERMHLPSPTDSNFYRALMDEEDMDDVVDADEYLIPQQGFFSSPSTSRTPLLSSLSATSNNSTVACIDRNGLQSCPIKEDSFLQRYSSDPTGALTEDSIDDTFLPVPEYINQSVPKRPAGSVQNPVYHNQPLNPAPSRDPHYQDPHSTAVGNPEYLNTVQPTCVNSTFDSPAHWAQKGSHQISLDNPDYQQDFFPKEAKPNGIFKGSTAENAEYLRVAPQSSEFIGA
Left-right determination factor 2 (Homo sapiens), sequence (O00292 whole entry, looked up): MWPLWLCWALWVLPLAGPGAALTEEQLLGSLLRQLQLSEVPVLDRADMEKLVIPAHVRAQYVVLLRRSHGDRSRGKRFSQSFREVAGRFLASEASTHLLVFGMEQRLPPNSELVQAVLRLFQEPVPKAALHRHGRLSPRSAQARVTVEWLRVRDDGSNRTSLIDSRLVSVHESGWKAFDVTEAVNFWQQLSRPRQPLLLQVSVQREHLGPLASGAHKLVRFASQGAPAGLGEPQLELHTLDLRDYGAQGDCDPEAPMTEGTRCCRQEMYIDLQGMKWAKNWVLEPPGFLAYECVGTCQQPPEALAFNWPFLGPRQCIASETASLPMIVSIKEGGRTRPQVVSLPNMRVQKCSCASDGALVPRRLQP
Fibroblast growth factor 10 (Homo sapiens), sequence (O15520 whole entry, looked up): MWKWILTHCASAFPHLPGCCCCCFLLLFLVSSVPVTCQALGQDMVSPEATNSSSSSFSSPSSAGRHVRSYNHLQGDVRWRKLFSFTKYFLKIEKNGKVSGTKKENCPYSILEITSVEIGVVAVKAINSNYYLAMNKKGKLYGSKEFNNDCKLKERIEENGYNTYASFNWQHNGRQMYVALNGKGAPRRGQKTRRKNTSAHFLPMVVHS
Torsin-1A-interacting protein 1 (Homo sapiens), sequence (Q5JTV8 whole entry, looked up): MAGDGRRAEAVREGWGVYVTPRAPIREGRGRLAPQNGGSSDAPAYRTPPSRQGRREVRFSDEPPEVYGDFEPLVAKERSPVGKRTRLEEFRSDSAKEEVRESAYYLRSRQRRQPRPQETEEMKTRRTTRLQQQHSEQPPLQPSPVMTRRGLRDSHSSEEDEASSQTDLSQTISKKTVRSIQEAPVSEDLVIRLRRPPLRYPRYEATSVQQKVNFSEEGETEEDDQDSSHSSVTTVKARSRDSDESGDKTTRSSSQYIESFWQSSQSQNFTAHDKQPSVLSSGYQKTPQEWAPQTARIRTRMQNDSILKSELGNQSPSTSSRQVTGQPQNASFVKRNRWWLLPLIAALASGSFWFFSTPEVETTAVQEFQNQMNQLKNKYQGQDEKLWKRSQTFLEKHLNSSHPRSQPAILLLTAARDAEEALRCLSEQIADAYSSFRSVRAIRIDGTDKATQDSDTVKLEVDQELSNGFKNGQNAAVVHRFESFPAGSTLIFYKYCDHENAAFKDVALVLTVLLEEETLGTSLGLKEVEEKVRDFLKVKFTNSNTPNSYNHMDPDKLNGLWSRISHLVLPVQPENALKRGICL
Dickkopf-related protein 1 (Homo sapiens), sequence (O94907 whole entry, looked up): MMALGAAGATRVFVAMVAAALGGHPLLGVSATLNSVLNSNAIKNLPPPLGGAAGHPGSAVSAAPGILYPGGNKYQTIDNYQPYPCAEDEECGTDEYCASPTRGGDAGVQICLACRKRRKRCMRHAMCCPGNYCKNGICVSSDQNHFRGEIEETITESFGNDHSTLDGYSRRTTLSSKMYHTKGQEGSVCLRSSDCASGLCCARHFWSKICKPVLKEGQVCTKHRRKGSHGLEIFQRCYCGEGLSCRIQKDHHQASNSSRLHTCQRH
Follistatin-related protein 3 (Homo sapiens), sequence (O95633 whole entry, looked up): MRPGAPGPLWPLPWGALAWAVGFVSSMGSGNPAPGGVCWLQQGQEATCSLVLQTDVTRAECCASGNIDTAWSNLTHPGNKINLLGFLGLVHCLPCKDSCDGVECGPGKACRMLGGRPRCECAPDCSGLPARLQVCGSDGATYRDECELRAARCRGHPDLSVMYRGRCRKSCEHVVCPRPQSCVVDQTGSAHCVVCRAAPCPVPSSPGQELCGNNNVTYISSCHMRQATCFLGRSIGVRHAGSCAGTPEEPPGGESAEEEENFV

## COc1ccc([Si](C)(C)[C@H]2[C@H](CCO)O[C@@]3(C(=O)N(Cc4cccc(N5CCCCC5=O)c4)c4ccccc43)[C@@H]2C)cc1
[1]
  composite z-score: 1.08
[2]
  composite z-score: 0.176
[3]
  composite z-score: 0.0883
[4]
  z-score: -2.37 (inactive)
[5]
  composite z-score: 0.748
[6]
  composite z-score: 0.845
[7]
  composite z-score: 0.525
[8]
  composite z-score: 1.16
[9]
  composite z-score: 0.82
[10]
  composite z-score: 0.861
[11]
  composite z-score: 1.25
[12]
  z-score: -5.07
[13]
  composite z-score: 1
[14]
  composite z-score: 0.557
[15]
  composite z-score: 0.388
[16]
  composite z-score: -0.0919
[17]
  composite z-score: 0.149
[18]
  composite z-score: 0.304
[19]
  composite z-score: 0.753
[20]
  composite z-score: 1.22

## CC(C)(C)OC(=O)CC[C@]1(C(=O)NCCN2CCOCC2)N=C(c2ccc(OCCCO)cc2)O[C@H]1c1ccccc1N=[N+]=[N-]
[1]
  composite z-score: 1.63
[2]
  composite z-score: 0.99
[3]
  composite z-score: 1.12
[4]
  z-score: -1.03 (inactive)
[5]
  composite z-score: 0.177
[6]
  composite z-score: 1.17
[7]
  composite z-score: 0.303
[8]
  composite z-score: 0.361
[9]
  composite z-score: -0.235
[10]
  composite z-score: 1.24
[11]
  composite z-score: 0.775
[12]
  z-score: 1.08
[13]
  composite z-score: 0.245
[14]
  composite z-score: 1.3
[15]
  composite z-score: 0.374
[16]
  composite z-score: 0.0229
[17]
  composite z-score: 0.0214
[18]
  composite z-score: 1.73
[19]
  composite z-score: 1.7
[20]
  composite z-score: 1.04

## CN(C)CCCNC(=O)[C@@H]1c2ccccc2C(=O)N(Cc2ccc(OC(F)(F)F)cc2)[C@H]1c1ccc(CO)cc1
[1]
  composite z-score: 1.33
[2]
  composite z-score: -0.115
[3]
  composite z-score: 0.56
[4]
  z-score: 0.0681 (inactive)
[5]
  composite z-score: 0.0228
[6]
  composite z-score: 0.887
[7]
  composite z-score: -0.617
[8]
  composite z-score: 0.351
[9]
  composite z-score: 0.0558
[10]
  composite z-score: 0.561
[11]
  composite z-score: 1.35
[12]
  z-score: -2.08
[13]
  composite z-score: -0.0765
[14]
  composite z-score: -0.226
[15]
  composite z-score: -0.919
[16]
  composite z-score: 0.0003
[17]
  composite z-score: 0.0278
[18]
  composite z-score: -0.309
[19]
  composite z-score: 0.724
[20]
  composite z-score: 0.243

## CC1CC/C=C\[C@H]2OC34C=CCN(C(C)C)C(=O)[C@H]3N(CCCCCO)C(=O)[C@@H]4C2C(=O)O1 (stereo not given in full)
[1]
  composite z-score: 0.382
[2]
  composite z-score: -0.0733
[3]
  composite z-score: 0.655
[4]
  z-score: -0.356 (inactive)
[5]
  composite z-score: -0.82
[6]
  composite z-score: -0.609
[7]
  composite z-score: -1.4
[8]
  composite z-score: -1.05
[9]
  composite z-score: -1.73
[10]
  composite z-score: -0.15
[11]
  composite z-score: -0.806
[12]
  z-score: 0.205
[13]
  composite z-score: -2.15
[14]
  composite z-score: -0.329
[15]
  composite z-score: 0.446
[16]
  composite z-score: -0.178
[17]
  composite z-score: -0.206
[18]
  composite z-score: 0.179
[19]
  composite z-score: -0.753
[20]
  composite z-score: -1.36

## O=C1O[C@@H](c2ccccc2)[C@@H](c2ccccc2)N2[C@@H](c3ccc(O)cc3)[C@]3(C(=O)Nc4ccc(C#CCCO)cc43)[C@@H](C(=O)Nc3nc4ccccc4s3)[C@H]12
[1]
  composite z-score: 0.94
[2]
  composite z-score: 0.0179
[3]
  composite z-score: 0.376
[4]
  z-score: 0.344 (inactive)
[5]
  composite z-score: 1.17
[6]
  composite z-score: 1.13
[7]
  composite z-score: 0.214
[8]
  composite z-score: 0.545
[9]
  composite z-score: -0.17
[10]
  composite z-score: 0.0507
[11]
  composite z-score: 1.23
[12]
  z-score: -0.0469
[13]
  composite z-score: 0.173
[14]
  composite z-score: 0.289
[15]
  composite z-score: -0.331
[16]
  composite z-score: -0.0405
[17]
  composite z-score: 0.108
[18]
  composite z-score: 0.128
[19]
  composite z-score: 1.2
[20]
  composite z-score: 1.66

## C=CCN1C(=O)[C@@]2(CCC(=O)OC(C)(C)C)N=C(c3ccc(OCCCO)cc3)O[C@H]2c2ccccc21
[1]
  composite z-score: 1.25
[2]
  composite z-score: 0.549
[3]
  composite z-score: 1
[4]
  z-score: 0.0157 (inactive)
[5]
  composite z-score: 0.0195
[6]
  composite z-score: 1.13
[7]
  composite z-score: 0.217
[8]
  composite z-score: 0.792
[9]
  composite z-score: 0.116
[10]
  composite z-score: 1.4
[11]
  composite z-score: 1.36
[12]
  z-score: -2.97
[13]
  composite z-score: 0.224
[14]
  composite z-score: 1.47
[15]
  composite z-score: 0.516
[16]
  composite z-score: 0.065
[17]
  composite z-score: 0.0048
[18]
  composite z-score: -0.226
[19]
  composite z-score: 0.144
[20]
  composite z-score: 0.916

## COCC(=C=CC[C@H](O)c1ccc(OCCO)cc1)C[C@H](O)COCc1ccccc1
[1]
  composite z-score: 1.56
[2]
  composite z-score: -0.199
[3]
  composite z-score: -0.228
[4]
  z-score: -1.11 (inactive)
[5]
  composite z-score: 0.605
[6]
  composite z-score: 0.351
[7]
  composite z-score: 0.291
[8]
  composite z-score: 0.944
[9]
  composite z-score: 0.462
[10]
  composite z-score: 0.928
[11]
  composite z-score: 0.486
[12]
  z-score: -0.313
[13]
  composite z-score: 0.32
[14]
  composite z-score: -0.0904
[15]
  composite z-score: -0.847
[16]
  composite z-score: -0.0718
[17]
  composite z-score: -0.279
[18]
  composite z-score: -0.302
[19]
  composite z-score: 1.52
[20]
  composite z-score: 0.439

## O=C1OCC=C[C@H]2OC34C=CCN(Cn5nnc6ccccc65)C(=O)[C@H]3N(CCCCCCO)C(=O)[C@@H]4[C@@H]12 (stereo not given in full)
[1]
  composite z-score: 1.25
[2]
  composite z-score: 0.0374
[3]
  composite z-score: 0.538
[4]
  z-score: 0.434 (inactive)
[5]
  composite z-score: -0.577
[6]
  composite z-score: 0.0986
[7]
  composite z-score: -0.896
[8]
  composite z-score: -1.02
[9]
  composite z-score: -0.566
[10]
  composite z-score: 0.955
[11]
  composite z-score: -0.0554
[12]
  z-score: -0.113
[13]
  composite z-score: -1.14
[14]
  composite z-score: -0.129
[15]
  composite z-score: -0.004
[16]
  composite z-score: -0.152
[17]
  composite z-score: -0.16
[18]
  composite z-score: 0.162
[19]
  composite z-score: 3.14
[20]
  composite z-score: -0.608
